Assay: compound binding in COS7 lysate, probe aLAP1, primary screen, cell lysate, small-molecule microarray (AID 1124);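 further: lysate comes from COS7 cells expressing LAP1 and is applied at 0.3 µg/mL; score merges spot fluorescence near 667 nm with signal-to-noise over triplicate slides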
Conditions: probe aLAP1, fluorescence, higher = more signal

SMILES	composite z-score
O=C1O[C@@H](c2ccccc2)[C@@H](c2ccccc2)N2[C@@H](c3ccc(OCCO)cc3)[C@]3(C(=O)Nc4ccc(C#CC5=CCCCC5)cc43)[C@@H](C(=O)N3CCCCCCC3)[C@H]12	1.6
CN1C(=O)C2C=CC(C(O)c3ccccc3)N(N3CCCCC3)C2C1=O (stereo unspecified)	0.676
C[C@H]1C2[C@H](Cc3ccccc3)NC(=O)[C@]23C(=O)NCC(=O)N2CCC[C@H]2C(=O)NC/C=C/CCC/C=C/C3[C@@H]2O[C@]12C (stereo partly specified)	0.053
NC(=O)NCC#Cc1ccc2c(c1)[C@]1(C(=O)N2)[C@H](C(=O)O)[C@H]2C(=O)O[C@H](c3ccccc3)[C@H](c3ccccc3)N2[C@@H]1c1ccc(O)cc1	-0.464
O=C(O)C1N=C(c2ccc(OCCCO)cc2)N(c2ccccc2)O1 (stereo unspecified)	-0.287
CN(C)CCCCCCNC(=O)[C@@H]1C[C@@H]2C(=O)N[C@@H](CCCC[N+](C)(C)C)C(=O)N2[C@@H]1c1ccc(O)cc1	0.246
O=C1OCC=C[C@H]2OC34C=CCN(CCN5CCOCC5)C(=O)[C@H]3N(CCO)C(=O)[C@@H]4[C@@H]12 (stereo partly specified)	-0.194
CS(=O)(=O)CCOC(=O)C1=CC(CCCO)=CC(C2CC2)N(Cc2cc3c(cc2Br)OCO3)C=C1C(=O)OCCS(C)(=O)=O (stereo unspecified)	0.495
CCCC=C(CCC)[C@@H](NS(=O)(=O)c1ccc(Cl)cc1)c1ccc(C(=O)OC)cc1	-0.159
[N-]=[N+]=Nc1ccccc1C[C@@]1(C(=O)N2CCCCC2)N=C(c2ccc(OCCCO)cc2)O[C@@H]1c1ccccc1N=[N+]=[N-]	0.158
O=C1O[C@H](c2ccccc2)[C@H](c2ccccc2)N2[C@H]1[C@@H](C(=O)NC[C@H](O)c1ccccc1)[C@]1(C(=O)Nc3ccc(C#CC4=CCCCC4)cc31)[C@H]2c1ccccc1OCCO	0.522
C=CCC(OC(C)=O)[C@@H]1[C@@H](N(Cc2cc3ccccc3o2)C(=O)Cc2ccc(OC)cc2)c2cc(OCCCO)ccc2N1C(=O)c1ccc2ccccc2c1 (stereo partly specified)	0.16
O=C1[C@H]2C=C(I)[C@H](C[C@@H]2OCCCCO)[C@@]12CO2	0.489
[N-]=[N+]=Nc1ccccc1C[C@]1(C(=O)NCC(O)CO)N=C(c2ccc(OCCCO)cc2)O[C@H]1c1ccccc1 (stereo partly specified)	0.132
O=C1O[C@H](c2ccccc2)[C@H](c2ccccc2)N2[C@H]1[C@@H](C(=O)NC[C@H](O)c1ccccc1)[C@]1(C(=O)Nc3ccccc31)[C@H]2c1ccc(O)cc1	0.463
CCN(CC)c1ccc(N2CC=CC34O[C@@H]5C=CCOC(=O)[C@@H]5[C@H]3C(=O)N(CCCCCCO)[C@@H]4C2=O)cc1 (stereo partly specified)	0.751
CC1CC/C=C\[C@H]2OC34C=CCN(c5ccc6ccccc6c5)C(=O)[C@H]3N(CCO)C(=O)[C@@H]4C2C(=O)O1 (stereo partly specified)	0.758
CC=CC(O)C1C=CC2C(=O)N(C)C(=O)C2N1N(c1ccccc1)c1ccccc1 (stereo unspecified)	0.198

SMILES	composite z-score
CCOC(=O)C1=CCC(c2ccc(F)cc2)N(S(=O)(=O)c2ccc(C)cc2)C1 (stereo unspecified)	0.552
O=C1C2C=CC(C(O)C=Cc3ccc([N+](=O)[O-])cc3)N(Nc3ccccc3F)C2C(=O)N1c1ccccc1 (stereo unspecified)	0.885
C=CCN1Cc2ccccc2[C@@H]2OC(c3ccc(OCCCO)cc3)=N[C@]2(CCS(=O)(=O)c2ccccc2)C1=O	0.725
O=C(CS)NCCCCCNC(=O)[C@H]1C[C@H]2C(=O)NCC(=O)N2[C@H]1c1ccc(O)cc1	-0.474
[N-]=[N+]=NCc1ccccc1[C@@H]1OC(c2ccc(OCCCO)cc2)=N[C@]1(CCS(=O)(=O)c1ccccc1)C(N)=O	0.247
C=CCN1C(=O)[C@]2(Cc3ccccc3)N=C(c3ccc(OCCCO)cc3)O[C@@H]2c2ccccc21	-0.0869
O=C1OCCC/C=C\[C@H]2OC34C=CCN(c5ccc6ccccc6c5)C(=O)[C@H]3N(CCCCCO)C(=O)[C@@H]4C12 (stereo partly specified)	-0.289
CCOc1cc(C(O)C2C=CC3C(=O)N(c4ccccc4)C(=O)C3N2Nc2ccc(C(C)C)cc2)ccc1O (stereo unspecified)	0.33
[N-]=[N+]=Nc1ccccc1C[C@]1(C(=O)N2CCCCC2)COC(c2ccc(OCCCO)cc2)=N1	0.236
C=C(C(=O)CC[C@H](OC(C)=O)c1ccccc1OCCO)C(C)C	1.87
Cc1ccc(S[C@]2(C(=O)O)CC(=O)N(C(C)C)[C@@H]2c2ccc(CO)cc2)cc1	1.14
CN(C)C(=O)[C@]1(Cc2ccccc2)N=C(c2ccc(OCCCO)cc2)O[C@@H]1c1ccccc1N=[N+]=[N-]	0.764
CCCCCN1CC=CC23O[C@@H]4C=CCOC(=O)[C@@H]4[C@H]2C(=O)N(C(C)CO)[C@@H]3C1=O (stereo partly specified)	-0.0739
CO[C@H]1O[C@H](CO)[C@@H](OC(=O)Nc2cccc(F)c2)[C@H](OC(=O)Nc2ccccc2)[C@H]1OC(=O)Nc1ccccc1	0.168
NC(=O)[C@@H]1[C@H]2C(=O)O[C@H](c3ccccc3)[C@H](c3ccccc3)N2[C@H](c2ccc(O)cc2)[C@@]12C(=O)Nc1ccc(C#CC3=CCCCC3)cc12	0.331
C=CC1c2cc(O)c(OC)cc2CCN1Cc1cccc(OC(F)(F)F)c1 (stereo unspecified)	0.754
CC(C)[Si](C#CCCCC#N)(O[C@H](c1ccccc1)c1cn(Cc2cccc(Cl)c2)nn1)C(C)C	-0.192
COC(=O)c1c2oc(c1C(=O)OC)C(=O)NC1(CCCCC1)c1cn(nn1)C[C@H](Cc1ccccc1)NC(=O)N[C@H](CO)CC2	-0.0871
